Whole data set: some 81,000 sequences, median “one-hybrid fitness for binding NBS DNA” near -0.1, cut for the highest 2% near 0.36. The list comes from a sample in which the highest values are over-represented; it also holds similar and randomly drawn sequences.
B1: Caulobacter ParB omega fusion; a variant is named by its letters at X, in order, B8GW30 (parent)
chain: MESVVVGEPGMSEGRRGLGRGLSALLGEVDAAPAQAPGEQLGGSREAPIEILQRNPDQPRRTFREEDLEDLSNSIREKGVLQPILVRPSPDTAGEYQIVAGERAWRAAQRAGLKTVPIMVRELDDLAVLEIGIIENVQRADLNVLEEALSYKVLMEKFERTQENIAQTIGKSXSHVANXMRLLXLPDEVQSYLVSGELTAXHARAIAAAADPVALAKQIIEGGLSVRETEALARKAPNLSAGKSKGGRPPRVKDTDTQALESDLSSVLGLDVSIDHRGSTGTLTITYATLEQLDDLCNRLTRGI

Variants of: B1
Test: one-hybrid fitness for binding NBS DNA (the Noc-binding site; scaled: cognate 1, non-cognate 0); higher = stronger binding
Details: with NBS DNA site
Method in brief: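 Fitness here means the log change in variant-to-wild-type read ratio between plasmids sequenced before and after selection. That scale was set so cognate equals 1 and non-cognate equals 0. The selection was a bacterial one-hybrid screen of Caulobacter ParB libraries, four specificity codons randomised, in E. coli USO carrying a HIS3 reporter with the site 19 bp from the promoter, grown 48 hours at 37°C on M9-minus-histidine with 0.1 mM IPTG and 5 mM 3-AT.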

one-hybrid fitness for binding NBS DNA, 0.273:
QSNH

one-hybrid fitness for binding NBS DNA, 0.31:
RTKC

one-hybrid fitness for binding NBS DNA, 0.356:
RTKQ
QQKF

one-hybrid fitness for binding NBS DNA, 0.552:
KRQR

one-hybrid fitness for binding NBS DNA, 0.461:
QRPS

one-hybrid fitness for binding NBS DNA, 0.342:
QAGS

one-hybrid fitness for binding NBS DNA, 0.23:
QARD

one-hybrid fitness for binding NBS DNA, 0.308:
QAIR

one-hybrid fitness for binding NBS DNA, 0.598:
QPVQ

one-hybrid fitness for binding NBS DNA, 0.439:
RVSR

one-hybrid fitness for binding NBS DNA, 0.369:
QCRE
QLGT

one-hybrid fitness for binding NBS DNA, 0.24:
QARP

one-hybrid fitness for binding NBS DNA, 0.329:
QINS

one-hybrid fitness for binding NBS DNA, 0.239:
KRPR

one-hybrid fitness for binding NBS DNA, 0.421:
QSNS

one-hybrid fitness for binding NBS DNA, 0.429:
RVTR

one-hybrid fitness for binding NBS DNA, 0.351:
QSKQ

one-hybrid fitness for binding NBS DNA, 0.207:
QRYE
RRYQ

one-hybrid fitness for binding NBS DNA, 0.558:
QCGT

one-hybrid fitness for binding NBS DNA, 0.405:
QTRE

one-hybrid fitness for binding NBS DNA, 0.449:
RVTT

one-hybrid fitness for binding NBS DNA, 0.291:
QSVQ

one-hybrid fitness for binding NBS DNA, 0.343:
QHGS
RSKA

one-hybrid fitness for binding NBS DNA, 0.458:
QMNS

one-hybrid fitness for binding NBS DNA, 0.215:
RCVQ

one-hybrid fitness for binding NBS DNA, 0.378:
KRIR
QTKE

one-hybrid fitness for binding NBS DNA, 0.597:
RKAR

one-hybrid fitness for binding NBS DNA, 0.561:
KRSR

one-hybrid fitness for binding NBS DNA, 0.241:
RRDQ

one-hybrid fitness for binding NBS DNA, 0.254:
RCKQ

one-hybrid fitness for binding NBS DNA, 0.414:
MARR

one-hybrid fitness for binding NBS DNA, 0.557:
KRGR

one-hybrid fitness for binding NBS DNA, 0.22:
QSRE

one-hybrid fitness for binding NBS DNA, 0.616:
KRHR

one-hybrid fitness for binding NBS DNA, 0.327:
RIKA

one-hybrid fitness for binding NBS DNA, 0.525:
QAGR

one-hybrid fitness for binding NBS DNA, 0.661:
KRNR

one-hybrid fitness for binding NBS DNA, 0.712:
RRKA

one-hybrid fitness for binding NBS DNA, 0.541:
QAHR

one-hybrid fitness for binding NBS DNA, 0.275:
QAPR

one-hybrid fitness for binding NBS DNA, 0.331:
QIGT

one-hybrid fitness for binding NBS DNA, 0.368:
KRER
QRKE

one-hybrid fitness for binding NBS DNA, 0.578:
KRWR

one-hybrid fitness for binding NBS DNA, 0.312:
QTGY

one-hybrid fitness for binding NBS DNA, 0.55:
KRCR

one-hybrid fitness for binding NBS DNA, 0.392:
QANS
RVTS

one-hybrid fitness for binding NBS DNA, 0.443:
RKFR

one-hybrid fitness for binding NBS DNA, 0.297:
QCKE

one-hybrid fitness for binding NBS DNA, 0.811:
QQKT

one-hybrid fitness for binding NBS DNA, 0.376:
RCFR

one-hybrid fitness for binding NBS DNA, ≤ 0.2:
YEPF
HTTL
YPNR
EHEC
THMK
KCHR
KCGR
KSHR
KPGR
KCQR
DRQR
KPWR
KSWR
NSRQ
TYKN
HHDR
DNHG
KCSR
NRSR
KSER
KCER
DRLR
KCLR
IRGF
QCPH
TMHT
KCCR
KCIR
NRCR
KRRD
KCYR
KPYR
GERG
HQHR
VMTL
CRHA
HMKG
THLW
GMMA
QTVE
QTDE
QRVE
QTYE
QPRE
DNPC
TLCS
AKQC
YPSA
VEHK
IPPG
NQDG
HSKR
CSCG
RDNI
RVSC
RVSH
RVSF
RVSD
RVSN
RVSP
TKDA
NVIT
NCKE
GYMR
VACG
GAQH
LKVD
RPFR
RKFK
RFFR
RKFQ
RKAN
PSEM
VQGT
EMAT
MADF
PISS
CTLV
YGYV
RTVD
RTVK
EDMY
WWLN
RCEN
DHID
PMHC
TEPL
PAKT
PFVA
GVMR
QQVP
QQVN
DFWV
PKQR
TNGR
DAAG
CWHR
QSGN
QAGN
QLGH
QSGD
DRLC
AHIW
CMMG
SQTP
CRSF
KPEL
QHGP
QPGT
LTNG
SHCL
DTQK
GMQY
SYPN
QRPP
QRIN
QRPD
TLDA
VTHW
PTMM
REHM
TEDC
MFLM
WPQL
QDTP
SAMV
RPKA
RKVA
RTVA
RFKA
RTPA
VDGR
KWPI
RNIK
VKTS
LYFR
CLSP
QWKS
SAIE
RSVA
RCVA
SFPF
CLCS
HDRG
PCMM
QHDS
QMDS
QANP
QMNP
QADS
QHNN
QSDS
KNIF
WQYS
YNRS
VAGY
ITFA
TSRF
KQID
QLDS
QLNP
QPNS
CAVL
QPKQ
QRPQ
QWKF
LTYT
THMS
QFPN
GTPY
EAGR
MHRT
RVTD
RVTH
RVTM
RVTY
RVTP
RVTN
LTHY
RNVL
GFEG
DLLN
MAYR
QAGH
QAHD
QAHQ
MARN
QAGD
PHID
SLRF
CMGR
NAWR
STPW
CRAL
FGKT
GADW
KKET
MDLY
AKDS
LERS
RKVQ
RFVQ
RSVQ
RSKQ
GWHC
VAYS
MTCD
DSMI
KMGG
CFTM
YTCL

one-hybrid fitness for binding NBS DNA, 0.534:
QCNS

one-hybrid fitness for binding NBS DNA, 0.319:
KRRK

one-hybrid fitness for binding NBS DNA, 0.322:
RKAH
QLGS

one-hybrid fitness for binding NBS DNA, 0.546:
QRIS

one-hybrid fitness for binding NBS DNA, 0.223:
KCNR

one-hybrid fitness for binding NBS DNA, 0.479:
RTKA

one-hybrid fitness for binding NBS DNA, 0.27:
QTGQ

one-hybrid fitness for binding NBS DNA, 0.39:
RVSS

one-hybrid fitness for binding NBS DNA, 0.492:
QRKQ

one-hybrid fitness for binding NBS DNA, 0.973:
QARR

one-hybrid fitness for binding NBS DNA, 0.514:
RKKA

one-hybrid fitness for binding NBS DNA, 0.571:
RRVA

one-hybrid fitness for binding NBS DNA, 0.419:
QHNS

one-hybrid fitness for binding NBS DNA, 0.545:
KRYR

one-hybrid fitness for binding NBS DNA, 0.336:
KRDR

one-hybrid fitness for binding NBS DNA, 0.222:
KQKT

one-hybrid fitness for binding NBS DNA, 0.64:
QTGT

one-hybrid fitness for binding NBS DNA, 0.393:
RTVT
QQVT

one-hybrid fitness for binding NBS DNA, 0.787:
KRRR

one-hybrid fitness for binding NBS DNA, 0.397:
RPVQ

one-hybrid fitness for binding NBS DNA, 0.401:
RRRQ

one-hybrid fitness for binding NBS DNA, 0.335:
RLMT
QRIH

one-hybrid fitness for binding NBS DNA, 0.423:
RCKA

one-hybrid fitness for binding NBS DNA, 0.436:
RRKQ

one-hybrid fitness for binding NBS DNA, 0.385:
QSGT
QHGT
QLNS

one-hybrid fitness for binding NBS DNA, 0.724:
RTKT

one-hybrid fitness for binding NBS DNA, 0.37:
QAGT

one-hybrid fitness for binding NBS DNA, 0.463:
RVST

one-hybrid fitness for binding NBS DNA, 0.456:
KRLR

one-hybrid fitness for binding NBS DNA, 0.511:
QRVQ

one-hybrid fitness for binding NBS DNA, 0.428:
RRVQ

one-hybrid fitness for binding NBS DNA, 0.464:
QAYR

one-hybrid fitness for binding NBS DNA, 0.249:
RKWA

— a collection of fitness landscapes (doi:10.1016/j.celrep.2020.107928)
